Data published in PubChem BioAssay (NCI).
The panel holds about 83,000 compounds, 20% with a hit somewhere; the sample as a whole holds those more often.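 Cell lines were cultured in 96-well plates, exposed to a single compound concentration, and assessed for percent growth 48 hours later.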 Values without a mark were called inactive. Calls of active or inactive are those of the source. Rule for the calls: active = growth percent below 10; inactive = the rest.

How the values were obtained:
Experiment in all cases: NCI-60 one-dose screen, 48 h (100 = growth as untreated, 0 = no growth, -100 = all killed)
Conditions in all cases: 10 µM unless noted
[1] = tested on: HCT-15 colon
[2] = tested on: HT29 colon
[3] = tested on: SNB-19 CNS
[4] = tested on: U251 CNS
[5] = tested on: PC-3 prostate
[6] = tested on: SK-MEL-5 melanoma
[7] = tested on: UACC-62 melanoma
[8] = tested on: SK-MEL-28 melanoma
[9] = tested on: LOX IMVI melanoma

Structure (SMILES)	growth [1]	growth [2]	growth [3]	growth [4]	growth [5]	growth [6]	growth [7]	growth [8]	growth [9]
Clc1cc(Cl)cc(-c2ccc(-c3ccc(/C=N/NC4=NCCN4)cc3)s2)c1	-62.4% (active)	0.288% (active)	53.2%	-79% (active)	35.1%	88.1%	68.1%	97.3%	–
C=CCn1c2ccccc2c2c3c(c4c5ccccc5n(CC=C)c4c21)C(=O)N(O)C3=O	35.5%	19.2%	36.1%	11.5%	21.8%	-48.5% (active)	–	–	-81.2% (active)
CCCCN(CCCC)C(=O)CC	101%	110%	114%	–	98.2%	103%	106%	114%	104%
Cc1ccc(-c2cc3nc(-c4ccccc4)nc(C(Cl)Cl)n3n2)cc1	-30.4% (active)	-47.1% (active)	-40.1% (active)	-83.5% (active)	-76% (active)	83.9%	-65.3% (active)	34.6%	–
O=C(c1c[nH]c(=O)c(-c2ccccc2)c1)c1ccccc1O	97.7%	101%	81.5%	–	89.2%	95.4%	81.1%	93.5%	103%
ClC(Cl)c1nc(-c2cccnc2)n2nc(-c3ccccc3)cc2n1	-21.3% (active)	-12.7% (active)	25.7%	-32.7% (active)	24.4%	36%	47.5%	73.4%	–
COC(=O)[C@]12CC[C@@H](C)[C@H](C)[C@@H]1C1=CC[C@@H]3[C@@]4(C)C(C=O)=C[C@@](C)(COC(=O)c5ccco5)[C@@H]4[C@H](O)C[C@@]3(C)[C@]1(C)CC2	-78.3% (active)	-64.4% (active)	7.8% (active)	-76.8% (active)	-8% (active)	-94.9% (active)	–	–	-91.4% (active)
O=C(Nc1ccncc1)C(=O)c1cn(S(=O)(=O)c2ccccc2F)c2ccccc12	31.7%	7.48% (active)	60.6%	–	40.1%	13.5%	32.3%	61.5%	37%
COc1cc(-c2nc(N=Nc3c(O)[nH]c4ccc(Br)cc34)[nH]c(=O)c2C#N)cc(OC)c1OC	98.6%	106%	100%	99.7%	98.8%	–	96.1%	111%	98.2%
COc1ccc(C(=O)N2NC(=O)/C(=C/c3ccc(Br)cc3)N=C2c2ccccc2)cc1	94.8%	93.2%	87.4%	72.9%	–	93.8%	68.3%	94.5%	87.9%
COc1cccc(/C=C2\Oc3cc(OCCCN4CCCC4)ccc3C2=O)c1OC	76.2%	48.6%	102%	93.2%	91.9%	–	98.9%	105%	89.2%
C=C1C(=O)O[C@H]2[C@H]1CC/C(Cn1cc(CNC(=O)Cc3cn(C(=O)c4ccc(Cl)cc4)c4ccc(OC)cc34)nn1)=C\CC[C@@]1(C)O[C@@H]21	52.3%	-57.4% (active)	47%	–	7.48% (active)	48.8%	8.27% (active)	-56.9% (active)	-82% (active)
CN1CCN(CCCOc2ccc3nc(Nc4ccc(Cl)c(C(F)(F)F)c4)ccc3c2)CC1	2.44% (active)	-37.5% (active)	66%	23.3%	40.6%	76.9%	–	–	-83.7% (active)
COc1c2occc2c(OC)c2c(=O)c(-c3cc(-c4ccc(F)cc4)c(C#N)c(N)n3)c(C)oc12	31.4%	14.2%	51.2%	30.6%	22.8%	37.1%	–	–	6.13% (active)
O=C1/C(=C/c2ccccc2)Oc2ccc(O)c(I)c21	94.5%	105%	99.1%	93%	89.6%	–	86.1%	112%	93.8%
CN1C(=O)N(C)C2C1NN=c1s/c(=C\c3cccnc3)c(=O)n12 (configuration not stated)	42.2%	49.1%	81.4%	90.2%	65.9%	–	68.6%	81.5%	80.1%

Structure (SMILES)	growth [1]	growth [2]	growth [3]	growth [4]	growth [5]	growth [6]	growth [7]	growth [8]	growth [9]
O=S(=O)(NCCNc1nccc(-c2c(-c3ccc(F)cc3)nc3sccn23)n1)c1ccc(F)cc1	59%	52.1%	88.5%	–	75.3%	70.8%	71.6%	87.6%	58.3%
CC[N+](CC)=c1cc2oc3cc(N(C)C)ccc3nc-2cc1C	47.4%	28.3%	31.8%	–	10.8%	7.58% (active)	62.7%	–	16.8%
COc1ccc(/C=C2\Oc3cc(OCCCN4CCCC4)ccc3C2=O)c(OC)c1	17.8%	10.2%	74.4%	54.4%	66.8%	–	99.3%	105%	-27.7% (active)
O=C(NNC(=O)N1c2ccccc2C=Cc2ccccc21)c1ccc2ccccc2c1	95.4%	88.6%	95.3%	–	74.9%	92%	81.1%	98.4%	93.6%
COc1cccc(/C=C2\Oc3cc(OCCCN4CCCC4)ccc3C2=O)c1	19.3%	17.8%	87.9%	75.6%	69%	–	96.7%	100%	20.6%
COc1ccc(-c2[nH]nc(N)c2-c2cc(OC)c3c(c2)OCO3)cc1	46%	26%	68.8%	–	93.7%	54.2%	37.2%	60%	56.5%
CC(C)C1=CC2=C(C=O)C[C@@H]3[C@](C)(CCC[C@@]3(C)C(=O)OCC#CCN3CCCC3)[C@H]2CC1	60.9%	18.5%	–	56.1%	54.9%	65.1%	77.4%	96.8%	91.9%
C=C1CCC[C@]2(C)CCC[C@H](C)[C@@H](OC(C)=O)[C@@H]3OC(=O)C(=C)[C@@H]3C[C@H]1O2	65.9%	67.8%	–	72.5%	53%	72.7%	58%	95.2%	72.2%
CCN(CC)CCCC(C)Nc1c2ccc(Cl)cc2nc2cc(OC)c(OC)cc12 (configuration not stated)	-22.4% (active)	-23.8% (active)	–	16.2%	16.5%	45.3%	-38% (active)	-74.7% (active)	-53.3% (active)
O=C(O)C1CCCCN1c1nc(Cl)nc(Cl)n1 (configuration not stated)	102%	106%	–	104%	99.3%	97.3%	99.8%	–	95.8%
COc1cc(C(=O)/C=C/c2ccc3nc(-c4cc(F)cc(F)c4)sc3c2)cc(OC)c1OC	99.5%	95.9%	–	92.5%	95.1%	118%	95.6%	106%	94.9%
N/C(=N\C(N)=N\c1nc2ccccc2s1)c1ccncc1	35.3%	27.7%	69.5%	–	73.9%	59%	44.6%	66.9%	55.8%
OCCCCCCNc1ncnc2cc(Cl)ccc12	101%	99%	–	96.8%	80.7%	94.1%	102%	116%	88.1%
Cc1cc(N/N=C/c2nc(-c3ccc(Br)cc3)oc2C)c2cc(Cl)ccc2n1	37.9%	13.5%	60.1%	–	80.7%	92.6%	82.9%	60.7%	20.8%
COc1ccc(Nc2ncccc2C(=O)NCc2cn(Cc3cccc(Oc4ccccc4)c3)nn2)c(OC)c1	26.1%	3.15% (active)	–	30.2%	43.9%	23%	33.9%	61.8%	48.4%
